# Screening data (PubChem)
# Pyk2 oligo antag: antagonists of human Pyk2 oligomerization; Q14289; z-score (the deposit names both 25 µM and 10 µM); Q293 cells, Pyk2 FERM NanoBiT luminescence; active compounds read low; hit rate 0.83% among 99,000;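 active = Z-score of -3 or lower, scaled per plate to the spread of control and sample wells; inactive = z-score above -3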;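 note: negative z-score means lost luminescence so less FERM oligomerization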
# CYP2C19 inh: human CYP2C19 inhibition; P33261; CYP2C19 Supersomes, luciferin-H EGE luminescence, 30 min; inhibition, % at 5 µM; hit rate 21% among 96,000; AID 778;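 active = CYP2C19 inhibition above a set limit at 5 µM in the primary screen, cut at about 50% in these data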;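 note: plate controls were negative control wells for no effect and 2.5 mM tranylcypromine positive control for full effect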
# Cav3 T inh: human Cav3.2 channel inhibition, primary screen. O95180. Cav3.2-expressing cells, Fluo-4 calcium fluorescence FDSS; active compounds read low. B-score at 10 µM. hit rate 4% among 100,000;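 active = single-dose well whose peak fluorescence ratio is a statistical outlier from its plate by either plate-standardised score or position-corrected B-score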
# CYP2C9 act: activators of human CYP2C9; P11712; recombinant CYP2C9, luciferin-H conversion, luminescence; active compounds read high; factor 1 = untreated enzyme, 0 = blocked; activation factor at 5 µM; hit rate 1.4% among 96,000; AID 1024;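 active = activation factor of 2 or more for CYP2C9 at a 5 µM dose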;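 note: 0 = sulfaphenazole-blocked wells and 1 = vehicle-only wells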
# CYP2C9 inhib: inhibitors of human CYP2C9 | CYP2C9 Supersomes, luciferin-H conversion, luminescence | AID 777 | inhibition, % at 5 µM | P11712 | hit rate 20% among 96,000;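 active = blocking of liver enzyme CYP2C9 beyond about 50% at 5 µM, limit read from the data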
# CYP2C19 activ: activators of human cytochrome P450 2C19. P33261. recombinant CYP2C19, luciferin-H EGE luminescence; active compounds read high; 0 = fully inhibited enzyme, 1 = untreated enzyme. activation factor at 5 µM. 96,000 tested, under 10 active;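 active = activation factor of at least 2 at 5 µM in the primary screen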;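 note: 0 = wells with 2.5 mM tranylcypromine and 1 = vehicle-only wells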
# * marks the source's active call; other numbers are inactive results; x = no result shown. A selection: hits, their analogues and other compounds. The true share with any hit is near 27%.
SMILES,Pyk2 oligo antag,CYP2C19 inh,Cav3 T inh,CYP2C9 act,CYP2C9 inhib,CYP2C19 activ
CSC1=C(C#N)C(c2ccccc2C)C(C#N)=C(N)N1 (stereo not drawn),-1.1,86*,-0.89,0,99*,0.1
CCN(CC)S(=O)(=O)c1cccc(NC(=O)C2SC(=Nc3ccc(C)cc3C)C(C(=O)NC(C)COC)=C2N)c1 (stereo not drawn),-0.74,4,-8.6*,0.2,83*,1
CCOc1ccc(C(=O)N2CCCN(C(=O)c3ccc(OCC)cc3)CC2)cc1,-0.38,30,1.4,0.4,61*,0.7
COc1ccc(C(=O)Nn2cnnc2)cc1,0.01,18,-0.11,0.9,8,0.8
C=CCSC1=C(C#N)C(c2ccccc2)CC(=O)N1 (stereo not drawn),0.04,80*,0.5,0.3,65*,0.2
Cc1ccc2c(COC(=O)c3n[nH]c4ccccc34)cc(=O)oc2c1,-0.37,12,-1,0.4,57*,0.9
COc1ccc(CSCCN)cc1Cl,1.1,64*,0.66,0.5,47,0.4
Cc1ccc(/C(O)=C2\C(=O)C(=O)N(CC(C)O)C2c2ccc(N(C)C)cc2)cc1 (stereo not drawn),1.8,18,-0.15,1.1,-6,0.8
CC(C)CNC(=O)c1ccc(COc2ccc(Cl)cc2Cl)o1,-0.14,40,-4.5*,0.2,76*,0.6
O=C(Cc1ccc(-c2ccccc2)cc1)N1CCOCC1,-0.1,74*,0.53,0.3,65*,0.3
CSc1ccc(-c2nnn(Cc3ccccn3)n2)cc1,-0.15,67*,x,0.7,26,0.3
O=C(CN(Cc1ccccc1)C(=O)c1cc2c(s1)CCC2)NCc1cccs1,-1.1,18,-4.5*,0.2,75*,0.8
C=CCn1c(Cc2cccs2)nnc1SCC(=O)c1cccc(Br)c1,0.31,62*,-3.6,0.7,34,0.4
Cc1ccc(-c2n[nH]c3c2CCC3)cc1,-0.61,66*,-0.81,0.6,43,0.3
Cc1sc2nc(CN3CCOCC3)nc(Oc3ccc(NC(=O)c4ccco4)cc3)c2c1C,-0.19,x,0.092,x,x,x
CC1(C)C=Cc2c(c3ccccc3[nH]c2=O)O1,0.24,18,0.039,0.7,34,0.8
CC(C)(C)C1CCC(OC(=O)c2ccncc2)CC1 (stereo not drawn),-0.31,99*,-0.66,0.1,94*,0
COC(=O)c1ccccc1S(=O)(=O)Nc1ccc2cn[nH]c2c1,-0.38,89*,-0.23,0.2,80*,0.1
c1ccc(-c2ccnc3nc(N4CCN(c5ccccc5)CC4)nn23)cc1,0.36,28,-1.7,0.7,31,0.7
CCOC(=O)N1CCN(C(=O)CSc2nnc(Cc3ccccc3)o2)CC1,x,-6,0.37,0.9,6,1.1
COC(=O)C1=C(N)N(c2ccc(F)cc2)C2=C(C(=O)CCC2)C1c1ccc2c(c1)OCO2 (stereo not drawn),-2.3,-9,x,1.1,-6,1.1
Cc1cc(NC(=O)CNC(=O)C2CCCCC2)no1,0.04,6,1,1,-1,0.9
COc1ccc(NC(=O)CN2CCN(CC(=O)Nc3ccc(OC)c(OC)c3)CC2)cc1,0.29,11,-0.086,1.1,-8,0.9
Cc1ccc(S(=O)(=O)Oc2ccc(/C=C3\N=C(c4cccc(C)c4)OC3=O)cc2)cc1,0.35,4,x,0.7,26,1
Cc1ccc(-c2nc3ccccn3c2NCc2ccc3c(c2)OCO3)cc1,0.15,80*,-4.4*,0.3,72*,0.2
SMILES,Pyk2 oligo antag,CYP2C19 inh,Cav3 T inh,CYP2C9 act,CYP2C9 inhib,CYP2C19 activ
O=C(c1ccc2nc(N3CCCCC3)sc2c1)N1CCN(c2ccccn2)CC1,x,43,x,0.6,37,0.6
COC(=O)c1cncc(O)c1,0.63,6,0.88,1.2,-23,0.9
C=C(C)CSc1nc2nc(C)cc(C)n2n1,0.13,36,0.016,0.8,15,0.6
Cc1ccc([N+](=O)[O-])cc1NC(=S)NC(=O)CC(C)(C)C,-0.87,27,-2.5,0.2,85*,0.7
O=C(CN1CCC(O)CC1)N1c2ccccc2C=Cc2ccccc21,0.41,17,-0.35,0.9,13,0.8
COc1ccc(S(=O)(=O)Nc2cccc(/C=C/C(=O)O)c2)cc1,0.36,x,x,x,x,x
COC(=O)c1ccc(N=C2S/C(=C\c3cc(C)n(-c4cccnc4)c3C)C(=O)N2C)cc1,-1,x,0.38,x,x,x
Clc1c(CSc2nc3ccccc3o2)nc2ccccn12,0.27,98*,x,1,-1,0
